# Laboratory results published in paper PMC7862700, “An all-to-all approach to the identification of sequence-specific readers for epigenetic DNA modifications on cytosine”.
# Tests used:
# Assay in all cases: DAPPL (digital affinity profiling via proximity ligation, sequencing); 10 mM Tris-HCl pH 7.5, 50 mM NaCl, 1 mM DTT, 4% glycerol, room temperature, 30 min; GST-TFs on glutathione beads, 16-mer random dsDNA library, 0.1% formaldehyde crosslink after washing; high values mean tight binding
# Conditions in all cases: protein: recombinant; tags: N-terminal GST; dsDNA, one strand shown
# FLI1 = biological target: T1, FLI1 (Homo sapiens, UniProt Q01543 1-452)
# T1 sequence: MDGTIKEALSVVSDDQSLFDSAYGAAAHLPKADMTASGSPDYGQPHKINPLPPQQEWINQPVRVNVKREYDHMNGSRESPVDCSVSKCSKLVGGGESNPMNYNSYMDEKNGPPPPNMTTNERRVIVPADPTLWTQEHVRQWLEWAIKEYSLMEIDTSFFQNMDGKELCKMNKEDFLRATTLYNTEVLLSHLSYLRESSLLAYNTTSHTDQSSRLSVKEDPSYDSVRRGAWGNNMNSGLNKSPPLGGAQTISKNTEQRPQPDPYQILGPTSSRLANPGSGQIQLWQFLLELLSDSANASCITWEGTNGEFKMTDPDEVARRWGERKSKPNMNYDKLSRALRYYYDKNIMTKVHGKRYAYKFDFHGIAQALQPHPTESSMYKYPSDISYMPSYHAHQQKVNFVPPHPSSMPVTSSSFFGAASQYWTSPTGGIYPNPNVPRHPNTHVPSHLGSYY
# Method in brief: (§1)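 Human transcription factors were made in yeast as GST fusions, captured on glutathione beads and barcoded with DNA. With a tag-only sample included, the pool was incubated with 200 nmole of a random double-stranded 16-mer DNA library in Tris/NaCl/DTT/glycerol buffer at room temperature for 30 min, then crosslinked with 0.1% formaldehyde after washing, ligated by proximity, amplified and sequenced. For binding signal, each hexamer's read frequency for a factor is divided by its frequency for the tag-only sample.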
# ELK1 = biological target: T2, ELK1 (Homo sapiens, UniProt P19419 1-428)
# T2 sequence: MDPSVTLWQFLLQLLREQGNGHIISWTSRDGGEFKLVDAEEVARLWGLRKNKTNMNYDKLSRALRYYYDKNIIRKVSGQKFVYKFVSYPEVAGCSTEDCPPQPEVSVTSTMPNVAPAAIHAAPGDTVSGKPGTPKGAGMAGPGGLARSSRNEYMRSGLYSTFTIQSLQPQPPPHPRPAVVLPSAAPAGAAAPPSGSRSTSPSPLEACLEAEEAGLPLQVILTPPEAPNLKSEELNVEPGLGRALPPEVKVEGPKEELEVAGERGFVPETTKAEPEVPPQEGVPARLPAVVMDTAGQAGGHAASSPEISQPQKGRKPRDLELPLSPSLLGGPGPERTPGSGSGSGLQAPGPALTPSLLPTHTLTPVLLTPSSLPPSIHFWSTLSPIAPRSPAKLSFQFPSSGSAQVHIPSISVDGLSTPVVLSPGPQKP
# Method in brief: as §1
# GABPA = biological target: T3, GABPA (Homo sapiens, UniProt Q06546 1-454)
# T3 sequence: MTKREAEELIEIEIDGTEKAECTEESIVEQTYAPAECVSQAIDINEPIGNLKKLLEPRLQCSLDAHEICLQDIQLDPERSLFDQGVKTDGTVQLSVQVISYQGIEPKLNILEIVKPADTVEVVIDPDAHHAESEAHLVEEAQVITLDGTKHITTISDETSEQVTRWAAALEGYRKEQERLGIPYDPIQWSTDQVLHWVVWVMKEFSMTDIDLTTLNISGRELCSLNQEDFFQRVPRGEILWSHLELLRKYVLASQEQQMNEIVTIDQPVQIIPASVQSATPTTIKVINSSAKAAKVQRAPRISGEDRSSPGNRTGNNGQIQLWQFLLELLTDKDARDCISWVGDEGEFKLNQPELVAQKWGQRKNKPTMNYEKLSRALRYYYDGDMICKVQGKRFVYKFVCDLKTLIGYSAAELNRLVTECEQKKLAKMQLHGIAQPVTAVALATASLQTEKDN
# Method in brief: as §1
# ERG = biological target: T4, ERG (Homo sapiens, UniProt P11308 1-479)
# T4 sequence: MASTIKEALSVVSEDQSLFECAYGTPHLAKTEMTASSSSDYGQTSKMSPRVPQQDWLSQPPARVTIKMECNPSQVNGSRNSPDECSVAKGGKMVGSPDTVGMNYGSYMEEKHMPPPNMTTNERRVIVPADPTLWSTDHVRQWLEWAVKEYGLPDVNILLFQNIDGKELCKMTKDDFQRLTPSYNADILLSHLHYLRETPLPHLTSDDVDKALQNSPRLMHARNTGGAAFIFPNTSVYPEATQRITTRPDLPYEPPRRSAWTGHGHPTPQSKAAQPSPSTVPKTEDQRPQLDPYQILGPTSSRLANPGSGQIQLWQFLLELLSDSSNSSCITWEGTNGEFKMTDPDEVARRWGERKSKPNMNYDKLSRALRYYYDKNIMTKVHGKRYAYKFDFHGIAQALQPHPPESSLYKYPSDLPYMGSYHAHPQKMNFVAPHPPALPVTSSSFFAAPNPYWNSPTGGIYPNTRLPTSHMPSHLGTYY
# Method in brief: as §1
# ELF1 = ELF1 (Homo sapiens, UniProt P32519 1-619)
# Method in brief: as §1
# SPI1 = SPI1 (Homo sapiens, UniProt P17947 1-270)
# Method in brief: as §1
# SPIB = SPIB (Homo sapiens, UniProt Q01892 1-262)
# Method in brief: as §1
# ELK3 = biological target: T5, ELK3 (Homo sapiens, UniProt P41970 1-407)
# T5 sequence: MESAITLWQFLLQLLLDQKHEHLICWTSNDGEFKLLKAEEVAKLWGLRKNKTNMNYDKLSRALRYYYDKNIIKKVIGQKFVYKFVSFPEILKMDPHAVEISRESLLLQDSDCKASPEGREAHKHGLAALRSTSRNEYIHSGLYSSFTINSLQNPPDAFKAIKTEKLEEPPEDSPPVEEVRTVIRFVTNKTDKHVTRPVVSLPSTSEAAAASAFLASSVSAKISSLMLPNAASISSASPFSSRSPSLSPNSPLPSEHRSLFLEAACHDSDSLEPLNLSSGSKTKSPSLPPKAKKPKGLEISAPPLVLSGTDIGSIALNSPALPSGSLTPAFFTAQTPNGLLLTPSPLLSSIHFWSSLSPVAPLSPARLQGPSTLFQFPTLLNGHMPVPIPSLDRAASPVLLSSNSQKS
# Method in brief: as §1
# FEV = biological target: T6, FEV (Homo sapiens, UniProt Q99581 1-238)
# T6 sequence: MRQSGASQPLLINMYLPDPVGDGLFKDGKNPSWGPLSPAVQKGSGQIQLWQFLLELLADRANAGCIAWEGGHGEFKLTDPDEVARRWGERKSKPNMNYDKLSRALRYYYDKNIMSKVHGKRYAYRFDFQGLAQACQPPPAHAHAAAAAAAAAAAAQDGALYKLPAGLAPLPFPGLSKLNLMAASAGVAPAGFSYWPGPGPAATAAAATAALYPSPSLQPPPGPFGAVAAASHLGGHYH
# Method in brief: as §1
# ETV5 = ETV5 (Homo sapiens, UniProt P41161 1-510)
# Method in brief: as §1
# SPIC = biological target: T7, SPIC (Homo sapiens, UniProt Q8N5J4 1-248)
# T7 sequence: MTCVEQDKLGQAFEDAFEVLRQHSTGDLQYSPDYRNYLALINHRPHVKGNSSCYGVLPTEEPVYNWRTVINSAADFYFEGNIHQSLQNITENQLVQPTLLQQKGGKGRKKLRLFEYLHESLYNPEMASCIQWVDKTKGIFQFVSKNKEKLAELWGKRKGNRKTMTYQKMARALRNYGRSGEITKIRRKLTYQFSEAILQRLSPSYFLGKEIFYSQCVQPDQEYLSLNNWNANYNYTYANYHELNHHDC
# Method in brief: as §1
# ELF4 = ELF4 (Homo sapiens, UniProt Q99607 1-663)
# Method in brief: as §1
# ELK4 = biological target: T8, ELK4 (Homo sapiens, UniProt P28324-2 1-405)
# T8 sequence: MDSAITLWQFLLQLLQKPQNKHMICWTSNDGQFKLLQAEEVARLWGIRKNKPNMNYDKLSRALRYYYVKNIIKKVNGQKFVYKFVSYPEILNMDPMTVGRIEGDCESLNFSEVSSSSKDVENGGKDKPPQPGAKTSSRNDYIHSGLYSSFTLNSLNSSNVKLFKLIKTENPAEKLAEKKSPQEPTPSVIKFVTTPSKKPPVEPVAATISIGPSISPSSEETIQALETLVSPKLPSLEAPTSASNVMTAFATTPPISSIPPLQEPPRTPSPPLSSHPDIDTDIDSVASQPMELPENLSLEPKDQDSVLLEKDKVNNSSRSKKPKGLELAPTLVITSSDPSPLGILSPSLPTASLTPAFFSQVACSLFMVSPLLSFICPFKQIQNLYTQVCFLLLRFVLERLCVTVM
# Method in brief: as §1
# ETV2 = biological target: T9, ETV2 (Homo sapiens, UniProt O00321 1-342)
# T9 sequence: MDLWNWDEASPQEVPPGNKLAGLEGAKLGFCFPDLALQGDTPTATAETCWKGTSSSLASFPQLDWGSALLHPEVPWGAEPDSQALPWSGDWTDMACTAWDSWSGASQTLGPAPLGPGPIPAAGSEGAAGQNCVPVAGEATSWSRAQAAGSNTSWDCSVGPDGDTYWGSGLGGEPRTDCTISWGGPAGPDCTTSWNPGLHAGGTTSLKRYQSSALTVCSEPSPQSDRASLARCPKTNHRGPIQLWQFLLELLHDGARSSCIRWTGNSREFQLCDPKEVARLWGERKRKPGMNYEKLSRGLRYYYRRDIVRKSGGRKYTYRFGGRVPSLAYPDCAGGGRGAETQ
# Method in brief: as §1
# ELF3 = biological target: T10, ELF3 (Homo sapiens, UniProt P78545 1-371)
# T10 sequence: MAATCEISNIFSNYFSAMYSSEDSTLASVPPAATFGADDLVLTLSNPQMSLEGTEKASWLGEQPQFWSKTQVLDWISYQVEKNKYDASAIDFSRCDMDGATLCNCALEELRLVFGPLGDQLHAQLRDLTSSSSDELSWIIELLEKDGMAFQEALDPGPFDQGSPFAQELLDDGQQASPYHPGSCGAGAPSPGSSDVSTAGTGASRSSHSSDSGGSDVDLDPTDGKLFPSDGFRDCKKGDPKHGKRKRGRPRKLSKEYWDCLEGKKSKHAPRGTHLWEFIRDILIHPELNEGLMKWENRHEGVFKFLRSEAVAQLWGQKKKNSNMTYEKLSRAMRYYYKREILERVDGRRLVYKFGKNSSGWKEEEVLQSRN
# Method in brief: as §1
# ETV1 = ETV1 (Homo sapiens, UniProt P50549 1-477)
# Method in brief: as §1
# SPIB, sequence (Q01892 whole entry): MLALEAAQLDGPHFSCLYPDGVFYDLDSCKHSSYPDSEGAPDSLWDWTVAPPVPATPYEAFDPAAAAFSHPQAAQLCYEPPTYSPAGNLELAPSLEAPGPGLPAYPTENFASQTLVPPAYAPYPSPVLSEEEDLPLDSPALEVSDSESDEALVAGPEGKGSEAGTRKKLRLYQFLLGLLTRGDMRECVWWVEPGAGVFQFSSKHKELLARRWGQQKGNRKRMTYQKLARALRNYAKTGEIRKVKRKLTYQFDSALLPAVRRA
# ETV5, sequence (P41161 whole entry): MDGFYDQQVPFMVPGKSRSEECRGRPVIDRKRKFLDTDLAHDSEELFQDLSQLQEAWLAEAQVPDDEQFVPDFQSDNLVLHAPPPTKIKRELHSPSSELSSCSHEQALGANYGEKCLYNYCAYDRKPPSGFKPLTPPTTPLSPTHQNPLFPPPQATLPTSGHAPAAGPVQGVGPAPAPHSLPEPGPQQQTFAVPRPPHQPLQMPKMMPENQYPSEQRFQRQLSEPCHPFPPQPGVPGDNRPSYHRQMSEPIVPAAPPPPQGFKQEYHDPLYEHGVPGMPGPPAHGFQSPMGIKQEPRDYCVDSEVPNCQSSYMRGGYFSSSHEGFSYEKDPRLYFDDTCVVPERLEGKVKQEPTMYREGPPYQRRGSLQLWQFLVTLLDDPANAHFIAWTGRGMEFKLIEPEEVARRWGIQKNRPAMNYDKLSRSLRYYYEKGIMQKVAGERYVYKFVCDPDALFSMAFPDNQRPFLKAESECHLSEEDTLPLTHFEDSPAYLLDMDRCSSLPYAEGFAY
# ELF1, sequence (P32519 whole entry): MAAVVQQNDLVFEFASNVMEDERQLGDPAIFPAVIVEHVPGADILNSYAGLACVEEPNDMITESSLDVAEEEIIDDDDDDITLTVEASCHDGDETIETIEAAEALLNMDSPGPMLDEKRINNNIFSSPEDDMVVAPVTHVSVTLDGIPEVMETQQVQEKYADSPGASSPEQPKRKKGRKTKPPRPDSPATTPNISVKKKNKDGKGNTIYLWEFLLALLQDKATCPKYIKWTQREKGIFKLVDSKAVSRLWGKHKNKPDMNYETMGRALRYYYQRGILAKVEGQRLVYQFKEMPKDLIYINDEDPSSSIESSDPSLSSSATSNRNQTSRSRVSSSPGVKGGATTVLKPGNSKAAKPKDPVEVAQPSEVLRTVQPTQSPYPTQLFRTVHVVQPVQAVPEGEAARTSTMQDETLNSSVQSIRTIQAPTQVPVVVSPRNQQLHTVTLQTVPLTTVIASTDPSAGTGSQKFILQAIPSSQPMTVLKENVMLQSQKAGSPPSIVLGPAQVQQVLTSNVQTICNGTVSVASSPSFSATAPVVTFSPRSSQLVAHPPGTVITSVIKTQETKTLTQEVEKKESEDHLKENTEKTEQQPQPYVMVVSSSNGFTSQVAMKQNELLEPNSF
# ETV1, sequence (P50549 whole entry): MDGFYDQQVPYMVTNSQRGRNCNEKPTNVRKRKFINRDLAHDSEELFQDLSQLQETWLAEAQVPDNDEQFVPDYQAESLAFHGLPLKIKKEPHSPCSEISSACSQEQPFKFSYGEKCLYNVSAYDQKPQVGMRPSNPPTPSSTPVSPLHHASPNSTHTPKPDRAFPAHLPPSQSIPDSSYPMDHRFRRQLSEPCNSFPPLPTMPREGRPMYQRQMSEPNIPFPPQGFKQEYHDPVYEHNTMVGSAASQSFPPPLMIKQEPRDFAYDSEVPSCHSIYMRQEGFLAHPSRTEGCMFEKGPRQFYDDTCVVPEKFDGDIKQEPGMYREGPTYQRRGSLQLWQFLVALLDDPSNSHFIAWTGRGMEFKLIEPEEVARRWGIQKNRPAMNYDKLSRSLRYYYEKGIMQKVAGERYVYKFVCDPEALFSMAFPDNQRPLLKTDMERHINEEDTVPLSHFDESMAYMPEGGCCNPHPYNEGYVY
# ELF4, sequence (Q99607 whole entry): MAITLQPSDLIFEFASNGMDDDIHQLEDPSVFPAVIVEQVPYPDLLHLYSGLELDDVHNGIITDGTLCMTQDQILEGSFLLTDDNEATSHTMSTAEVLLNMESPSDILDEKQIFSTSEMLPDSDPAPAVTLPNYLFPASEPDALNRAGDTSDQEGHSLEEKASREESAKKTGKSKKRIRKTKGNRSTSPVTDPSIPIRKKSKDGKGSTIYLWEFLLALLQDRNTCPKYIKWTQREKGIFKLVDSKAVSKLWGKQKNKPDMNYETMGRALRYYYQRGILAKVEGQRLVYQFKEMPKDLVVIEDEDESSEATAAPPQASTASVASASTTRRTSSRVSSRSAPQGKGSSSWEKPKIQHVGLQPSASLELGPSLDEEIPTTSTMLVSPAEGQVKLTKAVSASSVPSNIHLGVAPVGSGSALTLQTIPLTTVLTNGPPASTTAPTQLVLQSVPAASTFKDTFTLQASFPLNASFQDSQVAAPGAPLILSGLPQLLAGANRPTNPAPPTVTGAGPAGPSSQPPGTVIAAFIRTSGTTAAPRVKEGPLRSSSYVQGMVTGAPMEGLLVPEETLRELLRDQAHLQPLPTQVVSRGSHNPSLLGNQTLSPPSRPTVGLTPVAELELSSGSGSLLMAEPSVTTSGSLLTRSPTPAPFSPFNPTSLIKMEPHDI
sequence,measurement,setting,value
CAATCA,binding signal,FLI1,"1.11 fold enrichment (6-mer frequency, TF over GST control)"
same,binding signal,ELK1,"1.11 fold enrichment (6-mer frequency, TF over GST control)"
same,binding signal,GABPA,"1.24 fold enrichment (6-mer frequency, TF over GST control)"
same,binding signal,ERG,"1.14 fold enrichment (6-mer frequency, TF over GST control)"
same,binding signal,ELF1,"1.19 fold enrichment (6-mer frequency, TF over GST control)"
same,binding signal,SPI1,"1.08 fold enrichment (6-mer frequency, TF over GST control)"
same,binding signal,SPIB,"1.1 fold enrichment (6-mer frequency, TF over GST control)"
same,binding signal,ELK3,"1.05 fold enrichment (6-mer frequency, TF over GST control)"
same,binding signal,FEV,"1.11 fold enrichment (6-mer frequency, TF over GST control)"
same,binding signal,ETV5,"1.15 fold enrichment (6-mer frequency, TF over GST control)"
same,binding signal,SPIC,"1.19 fold enrichment (6-mer frequency, TF over GST control)"
same,binding signal,ELF4,"1.16 fold enrichment (6-mer frequency, TF over GST control)"
same,binding signal,ELK4,"1.04 fold enrichment (6-mer frequency, TF over GST control)"
same,binding signal,ETV2,"1.15 fold enrichment (6-mer frequency, TF over GST control)"
same,binding signal,ELF3,"1.12 fold enrichment (6-mer frequency, TF over GST control)"
same,binding signal,ETV1,"1.13 fold enrichment (6-mer frequency, TF over GST control)"
